36 compounds from ChEMBL document CHEMBL4513141, “CO-ADD screening of NIH (USA) - Clinical Collection” (2021) can be followed below.

Entries with a potency or affinity are not part of this list.

The test system of this assay is Staphylococcus aureus. The conditions noted are these: Concentration 20 uM; ASSAY_TEST Inhibition of Bacterial Growth; detection method Absorption (OD600); MEDIA CAMHB; plate type 384well; NBS; CORNING #3640; time 18 hr.
In general, Inhibition refers to the drop in the measured response relative to a control, in per cent. Take `CC[N+](C)(CC)CCOC(=O)C(O)(c1ccccc1)C1CCCCC1.[Br-]` (stereo unspecified) [OXYPHENONIUM BROMIDE]: the Inhibition worked out at 12.65%.

On to `Cc1ccc(O)c([C@H](CCN(C(C)C)C(C)C)c2ccccc2)c1.O=C(O)C(O)C(O)C(=O)O` [TOLTERODINE TARTRATE], for which the Inhibition is -0.49%.

Regarding `Nc1nc(=O)c2nc(CNc3ccc(C(=O)N[C@@H](CCC(=O)O)C(=O)O)cc3)cnc2[nH]1` [FOLIC ACID], the Inhibition came out at 10.57%.

`CCOC(=O)c1ccc(OC(=O)CCCCCN=C(N)N)cc1.CS(=O)(=O)O`: the Inhibition was 11.22%.

In the case of `CC(=O)NS(=O)(=O)c1ccc(N)cc1` [SULFACETAMIDE], the Inhibition stood at 13.64%.

As for `C[C@]12CC[C@@H]3c4ccc(OS(=O)(=O)[O-])cc4CC[C@H]3[C@@H]1CCC2=O.[Na+]` [ESTRONE SODIUM SULFATE], the Inhibition amounted to 8.52%.

As for `CC(C)[N+](C)(CCOC(=O)C1c2ccccc2Oc2ccccc21)C(C)C.[Br-]` [PROPANTHELINE BROMIDE], the Inhibition stood at 16.95%.

Turning to `CCN(CC)CC(=O)Nc1c(C)cccc1C` [LIDOCAINE], the Inhibition is given as 9.46%.

Take `CC(=O)OCC(=O)[C@@]12OC(C)(C)O[C@@H]1C[C@H]1[C@@H]3C[C@H](F)C4=CC(=O)C=C[C@]4(C)[C@@]3(F)[C@@H](O)C[C@@]12C` [FLUOCINONIDE]: the Inhibition came out at 10.01%.

As for `Cl.O=C(c1ccc(OCCN2CCCCC2)cc1)c1c(-c2ccc(O)cc2)sc2cc(O)ccc12` [RALOXIFENE HYDROCHLORIDE], the Inhibition is listed as 16.87%.

For `C=C1/C(=C\C=C2/CCC[C@]3(C)[C@@H]([C@H](C)/C=C/[C@@H](O)C4CC4)CC[C@@H]23)C[C@@H](O)C[C@@H]1O` [CALCIPOTRIENE], the Inhibition was found to be 9.78%.

Take `CCCNC(C)C(=O)Nc1ccccc1C.Cl` (stereo unspecified) [PRILOCAINE HYDROCHLORIDE]: the Inhibition stood at 16.77%.

With `CCC[C@@H]1C[C@@H](C(=O)N[C@@H]([C@H]2O[C@H](SC)[C@H](O)[C@@H](O)[C@H]2O)[C@@H](C)O)N(C)C1.Cl.O` [LINCOMYCIN HYDROCHLORIDE], the Inhibition stood at 20.41%.

For `CC[C@H](C)C(=O)O[C@H]1C[C@H](O)C=C2C=C[C@H](C)[C@H](CC[C@@H](O)C[C@@H](O)CC(=O)[O-])[C@H]21.[Na+]` [PRAVASTATIN SODIUM], the Inhibition was 12.65%.

As for `NNC(=O)c1ccncc1` [ISONIAZID], the Inhibition amounted to 8.75%.

Turning to `CNCCCN1c2ccccc2CCc2ccccc21.Cl` [DESIPRAMINE HYDROCHLORIDE], the Inhibition came to 7.54%.

`CC1(C)O[C@@H]2C[C@H]3[C@@H]4C[C@H](F)C5=CC(=O)C=C[C@]5(C)[C@@]4(F)[C@@H](O)C[C@]3(C)[C@]2(C(=O)CO)O1` [FLUOCINOLONE ACETONIDE]: the Inhibition is -31.13%.

For `COc1cc2nc(N(C)CCCNC(=O)C3CCCO3)nc(N)c2cc1OC` (stereo unspecified) [ALFUZOSIN], the Inhibition was 6%.

As to `C[C@H]1[C@@H](OC(=O)CCC(=O)O)O[C@@H]2O[C@@]3(C)CC[C@H]4[C@H](C)CC[C@@H]1[C@@]24OO3`, the Inhibition is -17.43%.

`O=C([O-])c1cc(=O)c2c(OCC(O)COc3cccc4oc(C(=O)[O-])cc(=O)c34)cccc2o1.[Na+].[Na+]` [CROMOLYN SODIUM]: the Inhibition is 9.1%.

As to `Oc1ccc(/C=C/c2cc(O)cc(O)c2)cc1` [RESVERATROL], the Inhibition is 19.49%.

As to `CNC(=C[N+](=O)[O-])NCCSCc1csc(CN(C)C)n1` [NIZATIDINE], the Inhibition was 11.02%.

As for `Nc1ncnc2c1ncn2[C@@H]1O[C@H](CO)[C@@H](O)[C@@H]1O` [VIDARABINE], the Inhibition was found to be 17.44%.

Regarding `CCOC(=O)C1=C(C)NC(C)=C(C(=O)OC)C1c1cccc([N+](=O)[O-])c1` (stereo unspecified) [NITRENDIPINE], the Inhibition amounted to 11.21%.

As for `CCN1CCC[C@H]1CNC(=O)c1cc(S(N)(=O)=O)ccc1OC` [LEVOSULPIRIDE], the Inhibition came to 7.78%.

Consider `CCC(=C(c1ccccc1)c1ccc(OCCN(C)C)cc1)c1ccccc1`, for which the Inhibition was 2.87%.

On to `COc1ccc(-c2oc3c(CC=C(C)C)c(O[C@@H]4O[C@H](CO)[C@@H](O)[C@H](O)[C@H]4O)cc(O)c3c(=O)c2O[C@@H]2O[C@@H](C)[C@H](O)[C@@H](O)[C@H]2O)cc1` [ICARIIN], for which the Inhibition is 11.47%.

Turning to `CCC(=O)[N-]S(=O)(=O)c1ccc(-c2c(-c3ccccc3)noc2C)cc1.[Na+]` [PARECOXIB SODIUM], the Inhibition is 0.13%.

For the compound `O=c1c(-c2ccccc2)c1-c1ccccc1` [DIPHENCYPRONE], the Inhibition is on record as -9.91%.

Consider `COc1ccc(CN2CCN(C(c3ccc(F)cc3)c3ccc(F)cc3)CC2)c(OC)c1OC.Cl.Cl`, for which the Inhibition came to 8.66%.

On to `CC1CNc2c(cccc2S(=O)(=O)N[C@@H](CCCNC(=N)N)C(=O)N2CC[C@@H](C)C[C@@H]2C(=O)O)C1` (stereo partly specified) [ARGATROBAN], for which the Inhibition was determined as 5.54%.

In the case of `Cc1ncc([N+](=O)[O-])n1CC(O)CCl` (stereo unspecified) [ORNIDAZOLE], the Inhibition was 10.83%.

As to `CCCCC[C@H](O)/C=C/[C@H]1[C@H](O)CC(=O)[C@@H]1CCCCCCC(=O)O` [ALPROSTADIL], the Inhibition is given as 3.1%.

As to `CC(C)c1ccc2oc3nc(N)c(C(=O)O)cc3c(=O)c2c1` [AMLEXANOX], the Inhibition amounted to 16.12%.

For the compound `Cc1ccc(C)c(OCCCC(C)(C)C(=O)O)c1` [GEMFIBROZIL], the Inhibition is reported as 11.1%.

Take `CCCCNC(=O)NS(=O)(=O)c1ccc(C)cc1` [TOLBUTAMIDE]: the Inhibition came to 4.92%.
